Legend:
[1] = test system: CHO; test: % viability of CHO cells (MTT); higher = less toxic; details: 48 h
Procedure, shortened: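 CHO cells seeded at 10^6 cells/well were exposed to compound at 2 or 20 µM for 48 h. Survival, as percent of untreated cells, was measured with the colorimetric tetrazolium (MTT) assay.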

[2] = test system: HepG2-A16-CD81; test: % inhibition of HepG2 viability (CellTiter-Glo); higher = more toxic; details: 5 µM;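 also: HepG2-A16-CD81 hepatoma cells plated as in the liver-stage assay but without sporozoites, with DMSO wells as negative and 25 µM puromycin as positive control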
[3] = test system: Plasmodium falciparum NF54 stage IV/V gametocytes; test: % inhibition of gametocyte viability (PrestoBlue); higher = more inhibition; details: 48 h
Procedure, shortened: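 Compound was tested at 1 or 5 µM against Stage IV/V NF54 gametocytes plated at 100 µL/well (2% gametocytaemia, 5% haematocrit). After 48 h of stationary, hypoxic incubation at 37 °C, 10 µL PrestoBlue was added for 2 h before reading 612 nm fluorescence from 70 µL of transferred supernatant. Gametocyte viability inhibition, as a percentage, was scaled against vehicle and kill controls from a single run.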

[4] = test system: Plasmodium falciparum NF54 asexual blood stage; test: % inhibition of asexual blood stage proliferation (pLDH); higher = more inhibition; details: 72 h
Procedure, shortened: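 In 96-well plates, compound at 2 or 20 µM was added to Plasmodium falciparum NF54 ring-stage cultures (1% haematocrit, 2% parasitaemia). Plates were incubated for 72 h at 37 °C in 4% CO2, 3% O2 and 93% N2, and survival was then read at 620 nm using the parasite lactate dehydrogenase assay. Inhibition of asexual proliferation, expressed as a percentage, was normalised to controls.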

[5] = test system: Plasmodium falciparum NF54 stage IV/V gametocytes; test: % inhibition of gametocyte viability (ATP bioluminescence); higher = more inhibition; details: 24 h
Procedure, shortened: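 Density gradients were used to enrich stage IV/V NF54 gametocytes, which were then seeded into 96-well plates at 30,000 per well with compound at 1 or 5 µM. The plates were incubated at 37 °C for 24 h, and ATP was measured with the Promega BacTiter Glo bioluminescence system. Percent inhibition of gametocyte viability was normalised to the plate controls from a single run.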

[6] = test system: Plasmodium falciparum NF54 stage IV/V gametocytes; test: % inhibition of gametocyte viability (luciferase reporter); higher = more inhibition; details: 48 h
Procedure, shortened: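 Stage IV/V gametocytes of the NF54-Pfs16-GFP-Luc line (2% gametocytaemia, 2% haematocrit) were exposed to compound at 1 or 5 µM. Incubation was 48 h at 37 °C, stationary and hypoxic. Luminescence was read on 30 µL lysate plus 30 µL Promega luciferin substrate on a GloMax-Multi+ reader with 10 s integration. Percent inhibition was normalised to DMSO and kill controls from a single run.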

SMILES	% viability of CHO cells ([1]; 2 µM) [%]	% viability of CHO cells ([1]; 20 µM) [%]	% inhibition of HepG2 viability [2] [%]	% inhibition of gametocyte viability ([3]; 1 µM) [%]	% inhibition of gametocyte viability ([3]; 5 µM) [%]	% inhibition of asexual blood stage proliferation ([4]; 2 µM) [%]	% inhibition of asexual blood stage proliferation ([4]; 20 µM) [%]	% inhibition of gametocyte viability ([5]; 1 µM) [%]	% inhibition of gametocyte viability ([5]; 5 µM) [%]	% inhibition of gametocyte viability ([6]; 1 µM) [%]	% inhibition of gametocyte viability ([6]; 5 µM) [%]
Nc1nc(C(F)(F)F)cc2c1[nH]c(=O)n2Cc1ccccc1	89.2	102	8.47	2.55	20.9	2.26	35	< 0	< 0	18.1	< 0
Nc1nc(O)c(Br)c(-c2ccccc2)n1	89.3	61.8	7.28	< 0	16.6	6.53	33.7	< 0	< 0	1.49	9.71
O=C(CSc1nnc(Br)n1-c1ccc(C2CC2)c2ccccc12)Nc1ccc(C(=O)O)cc1Cl	98.5	61.4	-1.62	15.4	20.5	3.71	46.7	< 0	< 0	< 0	< 0
OB1OCc2cc(Cl)ccc21	90.1	100	-4.78	< 0	< 0	2.76	-5.4	< 0	< 0	< 0	< 0
Clc1ccc(Cn2c(CN3CCCC3)nc3ccccc32)cc1	97.8	91.5	2.06	23.6	61	11.9	69	10.2	57.1	1.55	< 0
CC(N)C(=O)NC(CCCCN)C(=O)NC(CCCNC(=N)N)C(=O)NC(Cc1c[nH]cn1)C(=O)NC(Cc1c[nH]cn1)C(=O)NCC(=O)NC(Cc1ccc(O)cc1)C(=O)NC(CCCCN)C(=O)NC(CCCNC(=N)N)C(=O)NC(CCCCN)C(=O)NC(Cc1ccccc1)C(=O)NC(Cc1c[nH]cn1)C(N)=O (stereo not given)	105	102	-0.769	< 0	14.3	10.1	17.2	< 0	< 0	< 0	< 0
Cc1nc(N(C)C(=O)Cc2ccc(-c3ccccn3)cc2)sc1S(N)(=O)=O	85.2	59.1	-0.405	20.7	39.1	-8.1	-31.8	4.11	< 0	17.6	< 0
O=C(Nc1cccc(C2=NCCN2)c1)c1ccc(-c2ccc(C(=O)Nc3cccc(C4=NCCN4)c3)cc2)cc1	90.2	96.3	14.5	31.3	62.4	54	41.2	7.89	38	< 0	59.1
O=C(CCCC(F)(F)F)N1CCC(c2nc(-c3nccs3)no2)CC1	113	105	8.03	-0.494	2.08	7.54	19.8	0.351	< 0	< 0	8.02
Cc1cc(NS(=O)(=O)c2ccc(-c3ccc(F)cc3F)cc2)no1	95.4	116	1.14	2.55	66.2	-0.00494	-3.92	0.517	< 0	< 0	< 0

From the supplement of paper PMC7801607
